Assays:
[1] = target: Mitogen-activated protein kinase kinase kinase kinase 4 (Homo sapiens) (UniProt O95819); details: at 1 µM;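 note: reported figure is an averaged inhibition value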
[2] = target: Dual specificity mitogen-activated protein kinase kinase 1 (Homo sapiens) (UniProt Q02750); details: at 0.1 µM
[3] = target: Dual specificity mitogen-activated protein kinase kinase 1 (Homo sapiens) (UniProt Q02750); details: at 1 µM
[4] = target: Misshapen-like kinase 1 (Homo sapiens) (UniProt Q8N4C8); details: at 0.1 µM
[5] = target: Misshapen-like kinase 1 (Homo sapiens) (UniProt Q8N4C8); details: at 1 µM
[6] = target: T1, Serine/threonine-protein kinase 4 (Homo sapiens) (UniProt Q13043); details: at 0.1 µM
T1 sequence (whole entry): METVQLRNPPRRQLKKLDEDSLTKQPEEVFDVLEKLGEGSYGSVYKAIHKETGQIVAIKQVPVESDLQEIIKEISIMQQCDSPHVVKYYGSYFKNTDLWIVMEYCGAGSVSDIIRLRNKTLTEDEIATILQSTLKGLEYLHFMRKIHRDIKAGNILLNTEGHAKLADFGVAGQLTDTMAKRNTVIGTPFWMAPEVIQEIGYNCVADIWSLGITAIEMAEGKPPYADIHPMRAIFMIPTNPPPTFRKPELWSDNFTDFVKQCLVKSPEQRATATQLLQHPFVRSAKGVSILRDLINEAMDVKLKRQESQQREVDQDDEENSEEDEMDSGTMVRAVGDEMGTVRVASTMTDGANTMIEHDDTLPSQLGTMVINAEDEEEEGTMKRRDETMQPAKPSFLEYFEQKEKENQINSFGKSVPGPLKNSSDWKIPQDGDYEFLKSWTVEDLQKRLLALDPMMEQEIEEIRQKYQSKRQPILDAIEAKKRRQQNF

[7] = target: T1, Serine/threonine-protein kinase 4 (Homo sapiens); details: at 1 µM
[8] = target: T2, Serine/threonine-protein kinase 3 (Homo sapiens) (UniProt Q13188); details: at 0.1 µM
T2 sequence (whole entry): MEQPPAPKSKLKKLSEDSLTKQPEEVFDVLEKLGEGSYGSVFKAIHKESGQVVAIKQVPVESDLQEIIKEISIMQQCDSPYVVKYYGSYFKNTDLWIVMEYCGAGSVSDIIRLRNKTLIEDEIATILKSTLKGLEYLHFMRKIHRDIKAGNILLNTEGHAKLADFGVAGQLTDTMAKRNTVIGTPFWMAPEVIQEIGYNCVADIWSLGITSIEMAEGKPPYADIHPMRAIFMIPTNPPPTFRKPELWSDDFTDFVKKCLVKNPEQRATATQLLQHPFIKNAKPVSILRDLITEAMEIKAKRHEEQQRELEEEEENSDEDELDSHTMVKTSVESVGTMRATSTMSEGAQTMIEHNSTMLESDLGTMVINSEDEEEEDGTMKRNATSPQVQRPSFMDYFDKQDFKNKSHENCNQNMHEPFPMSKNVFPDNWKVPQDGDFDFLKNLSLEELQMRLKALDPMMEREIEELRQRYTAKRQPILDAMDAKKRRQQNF

[9] = target: T2, Serine/threonine-protein kinase 3 (Homo sapiens); details: at 1 µM
[10] = target: Serine/threonine-protein kinase 26 (Homo sapiens) (UniProt Q9P289); details: at 0.1 µM
Chain of Serine/threonine-protein kinase 26 (Homo sapiens) (Q9P289 2-416 limits assumed): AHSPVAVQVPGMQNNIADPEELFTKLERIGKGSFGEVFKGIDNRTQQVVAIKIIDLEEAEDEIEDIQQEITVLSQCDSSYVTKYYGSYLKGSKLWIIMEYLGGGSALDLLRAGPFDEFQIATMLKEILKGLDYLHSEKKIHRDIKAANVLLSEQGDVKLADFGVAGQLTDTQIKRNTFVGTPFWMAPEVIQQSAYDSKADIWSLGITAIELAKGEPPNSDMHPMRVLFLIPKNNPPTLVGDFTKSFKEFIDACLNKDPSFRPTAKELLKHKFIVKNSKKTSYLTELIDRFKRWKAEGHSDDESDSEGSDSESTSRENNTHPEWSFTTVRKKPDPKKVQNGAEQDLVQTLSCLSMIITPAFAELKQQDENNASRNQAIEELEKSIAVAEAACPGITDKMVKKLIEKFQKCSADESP

Chain of Misshapen-like kinase 1 (Homo sapiens) (Q8N4C8 whole entry, looked up): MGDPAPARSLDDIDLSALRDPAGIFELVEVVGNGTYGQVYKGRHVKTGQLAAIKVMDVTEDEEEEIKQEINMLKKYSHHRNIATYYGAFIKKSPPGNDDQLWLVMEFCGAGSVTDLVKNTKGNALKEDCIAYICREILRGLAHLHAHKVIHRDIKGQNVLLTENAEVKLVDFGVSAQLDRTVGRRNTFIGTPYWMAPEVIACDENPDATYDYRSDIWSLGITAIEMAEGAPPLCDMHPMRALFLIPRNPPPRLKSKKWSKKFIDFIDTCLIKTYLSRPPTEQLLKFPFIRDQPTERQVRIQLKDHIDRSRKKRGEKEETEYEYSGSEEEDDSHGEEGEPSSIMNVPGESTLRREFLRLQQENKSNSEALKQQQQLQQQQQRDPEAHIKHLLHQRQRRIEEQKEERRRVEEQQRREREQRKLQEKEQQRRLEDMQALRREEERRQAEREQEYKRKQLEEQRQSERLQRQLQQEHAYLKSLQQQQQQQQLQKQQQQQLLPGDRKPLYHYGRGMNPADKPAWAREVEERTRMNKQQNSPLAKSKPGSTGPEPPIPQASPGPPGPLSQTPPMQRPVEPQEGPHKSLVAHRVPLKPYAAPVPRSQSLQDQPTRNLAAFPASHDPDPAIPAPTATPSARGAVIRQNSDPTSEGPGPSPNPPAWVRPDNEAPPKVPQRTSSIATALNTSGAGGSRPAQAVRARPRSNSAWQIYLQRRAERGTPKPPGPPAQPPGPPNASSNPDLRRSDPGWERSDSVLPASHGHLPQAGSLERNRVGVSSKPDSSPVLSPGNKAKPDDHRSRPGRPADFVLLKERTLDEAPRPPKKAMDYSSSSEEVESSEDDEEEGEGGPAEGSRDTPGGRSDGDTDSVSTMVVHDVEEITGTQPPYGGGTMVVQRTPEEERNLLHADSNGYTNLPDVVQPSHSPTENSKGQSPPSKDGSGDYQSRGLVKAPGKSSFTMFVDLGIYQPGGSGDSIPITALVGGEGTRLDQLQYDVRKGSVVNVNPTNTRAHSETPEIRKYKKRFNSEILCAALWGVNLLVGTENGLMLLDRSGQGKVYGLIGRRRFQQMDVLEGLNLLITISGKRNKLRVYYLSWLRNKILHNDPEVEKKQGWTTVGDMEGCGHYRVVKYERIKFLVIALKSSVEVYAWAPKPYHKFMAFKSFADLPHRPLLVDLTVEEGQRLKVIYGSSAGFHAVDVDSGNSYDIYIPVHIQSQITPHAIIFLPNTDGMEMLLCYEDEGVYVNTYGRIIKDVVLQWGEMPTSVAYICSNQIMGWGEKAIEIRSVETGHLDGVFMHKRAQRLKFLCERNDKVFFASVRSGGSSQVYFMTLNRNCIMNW
Chain of Mitogen-activated protein kinase kinase kinase kinase 4 (Homo sapiens) (O95819 2-1239 limits assumed): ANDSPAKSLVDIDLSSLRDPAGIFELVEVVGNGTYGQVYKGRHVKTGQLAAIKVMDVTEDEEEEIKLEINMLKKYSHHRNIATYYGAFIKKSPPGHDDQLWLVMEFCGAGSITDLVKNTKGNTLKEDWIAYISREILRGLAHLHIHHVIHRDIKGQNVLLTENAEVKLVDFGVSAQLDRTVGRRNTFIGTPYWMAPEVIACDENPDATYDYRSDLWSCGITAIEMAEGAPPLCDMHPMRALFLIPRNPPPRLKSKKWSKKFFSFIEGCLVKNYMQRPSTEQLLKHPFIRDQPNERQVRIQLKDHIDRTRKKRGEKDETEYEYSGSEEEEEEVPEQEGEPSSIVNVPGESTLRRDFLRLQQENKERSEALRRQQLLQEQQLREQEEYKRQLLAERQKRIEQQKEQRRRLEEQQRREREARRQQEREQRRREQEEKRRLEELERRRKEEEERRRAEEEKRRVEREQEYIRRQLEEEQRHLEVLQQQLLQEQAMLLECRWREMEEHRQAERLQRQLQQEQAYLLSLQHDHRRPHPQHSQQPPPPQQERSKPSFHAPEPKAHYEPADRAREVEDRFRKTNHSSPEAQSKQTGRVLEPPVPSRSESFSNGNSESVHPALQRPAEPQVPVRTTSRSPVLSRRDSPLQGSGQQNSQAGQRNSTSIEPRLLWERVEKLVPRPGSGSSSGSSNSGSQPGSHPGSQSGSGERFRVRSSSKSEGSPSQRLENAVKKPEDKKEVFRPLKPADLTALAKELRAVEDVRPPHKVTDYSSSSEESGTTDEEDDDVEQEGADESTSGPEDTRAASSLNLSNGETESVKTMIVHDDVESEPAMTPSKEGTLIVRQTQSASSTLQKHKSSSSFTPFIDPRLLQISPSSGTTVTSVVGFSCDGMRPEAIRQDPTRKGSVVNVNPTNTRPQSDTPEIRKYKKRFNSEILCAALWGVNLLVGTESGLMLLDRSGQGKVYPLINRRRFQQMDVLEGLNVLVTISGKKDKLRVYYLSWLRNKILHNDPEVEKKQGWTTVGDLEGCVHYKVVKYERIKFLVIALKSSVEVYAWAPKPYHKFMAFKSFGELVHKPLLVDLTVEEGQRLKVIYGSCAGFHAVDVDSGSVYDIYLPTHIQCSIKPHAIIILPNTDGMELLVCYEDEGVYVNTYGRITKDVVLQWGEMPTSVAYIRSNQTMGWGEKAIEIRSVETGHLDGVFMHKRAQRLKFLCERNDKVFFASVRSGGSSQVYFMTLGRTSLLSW
Chain of Dual specificity mitogen-activated protein kinase kinase 1 (Homo sapiens) (Q02750 whole entry): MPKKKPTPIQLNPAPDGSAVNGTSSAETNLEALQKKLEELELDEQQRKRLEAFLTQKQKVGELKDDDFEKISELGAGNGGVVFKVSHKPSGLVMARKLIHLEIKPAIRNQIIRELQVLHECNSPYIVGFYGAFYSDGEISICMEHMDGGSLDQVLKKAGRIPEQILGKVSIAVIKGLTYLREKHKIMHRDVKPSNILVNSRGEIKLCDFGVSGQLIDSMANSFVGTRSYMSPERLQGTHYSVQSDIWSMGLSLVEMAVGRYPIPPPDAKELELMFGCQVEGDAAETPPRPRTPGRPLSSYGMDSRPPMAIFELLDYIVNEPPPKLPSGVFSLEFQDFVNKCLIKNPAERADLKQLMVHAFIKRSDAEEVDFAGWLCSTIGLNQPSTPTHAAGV

Compound	inhibition [1] [%]	inhibition [2] [%]	inhibition [3] [%]	inhibition [4] [%]	inhibition [5] [%]	inhibition [6] [%]	inhibition [7] [%]	inhibition [8] [%]	inhibition [9] [%]	inhibition [10] [%]
CC1=C(C(=O)Nc2ccc3[nH]ncc3c2)C(c2ccc3ccccc3c2)CC(=O)N1 (stereo not given)	3.73	8.09	44.4	4.56	3.98	3.56	12.2	3.29	9.79	-0.11
COc1cc(C)c(NC(=O)CN(C)C)cc1Nc1nc(Nc2cccc(F)c2C(N)=O)c2cc[nH]c2n1	17.8	3.12	6.41	3.15	13.8	4.73	17.7	5.85	7.94	0.41
CS(=O)(=O)CCNCc1ccc(-c2ccc3ncnc(Nc4ccc(OCc5cccc(F)c5)c(C(F)(F)F)c4)c3c2)o1	8.1	5.38	4.64	4.62	7.1	3.92	5.23	3.56	4.74	-1.09
Cc1cc(O)cc(C)c1/C=C/c1cncc(-c2nn[nH]n2)c1	25.3	6.51	5.24	9.23	21.7	3.48	9.22	4.45	10.7	-1.84
COc1ccc(-c2ccncc2)cc1C(N)=O	11.4	4.89	4.05	6.61	8.92	3.27	7.82	4.87	6.68	-1.91
Nc1nc(-c2ccc3c(c2)C(=Cc2cc(Br)c(O)c(Br)c2)C(=O)N3)cs1	75.3	-1.03	-1.25	10.2	56.9	-2.22	9.55	-2.3	12.2	0.73
CCn1c(-c2nonc2N)nc2c(N3CCCC3)nccc21	2.78	-2.28	-2.11	0.71	2.4	-1.49	-1.2	-2.05	0.3	0.47
CC(C)=Cc1cccc2c1/C(=N/Nc1ccc(S(N)(=O)=O)cc1)C(=O)N2	31.3	0.02	2.23	3.63	25.1	66.6	84.5	52.6	82.4	4.55
COc1cc2ncn(-c3cc(O[C@@H](C)c4ccccc4Cl)c(C(N)=O)s3)c2cc1OC	32	4.3	3.99	9.25	28.5	8.63	40.3	11.8	34.8	-3.61
O=C1Nc2ccc(C(=O)c3ccco3)cc2C1=Cc1cc(Cl)c(O)c(Cl)c1	75.8	2.93	9.42	18.1	61.8	21.7	66.8	20.4	65.3	3.9
Nc1ncnc2occ(-c3ccc(NC(=O)Nc4cc(C(F)(F)F)cc(C(F)(F)F)c4)cc3)c12	5.19	0.93	3.12	5.87	-1.47	3.59	6.92	4.8	5.55	-0.71
NC(=O)c1cccc(Nc2nccc(Nc3cccc4[nH]ncc34)n2)c1	39.2	-4	0.69	0.64	29	-3.17	13.3	-4.57	6.87	-0.32
Cc1cccc(-c2n[nH]cc2-c2ccc3ncccc3n2)n1	30.9	1.75	1.88	4.05	19.5	-0.22	0.4	-0.46	0.93	-1.15
COc1ccc2cc(-c3c(-c4ccncc4)nc(-c4ccc([S+](C)[O-])cc4)n3C)ccc2c1 (stereo not given)	8.42	4.05	3.39	3.38	9.34	4.01	4.79	6.01	8.09	-0.63
COc1cc2ncn(-c3cc(OCc4ccccc4Cl)c(C(N)=O)s3)c2cc1OC	56.6	2.14	2.16	10.9	51	7.11	46.2	6.18	42.4	0.45
CC1=C(C(=O)Nc2ccc3[nH]ncc3c2)C(c2ccc(F)cc2)NC(=O)N1 (stereo not given)	11.1	2.25	5.95	7.37	13	1.11	5.91	1.29	6.58	0.66
O=C1NC(=O)C(c2cccc(Cl)c2)=C1Nc1ccc(O)c(Cl)c1	7.19	0.81	7.65	2.81	7.79	33.6	75.2	24.3	66.8	1.93

Compound	inhibition [1] [%]	inhibition [2] [%]	inhibition [3] [%]	inhibition [4] [%]	inhibition [5] [%]	inhibition [6] [%]	inhibition [7] [%]	inhibition [8] [%]	inhibition [9] [%]	inhibition [10] [%]
Nc1ncnc2occ(-c3ccc(NC(=O)Nc4cccc(C(F)(F)F)c4)cc3)c12	12.3	4.53	4.91	3.8	8.17	5.73	15.6	5.7	13.3	-2.6
CCn1c(-c2nonc2N)nc2cncc(C(=O)N3CCNCC3)c21	4.49	5.61	4.93	5.47	6.02	3.69	5.39	8.73	8.25	-0.22
Cn1cc(C=C2C(=O)Nc3cccnc32)c2ccccc21	29	2.69	7.29	7.13	23.6	13.7	47.9	10.5	33.8	1.41
CN1CCC(C(=O)Nc2n[nH]c3nnc(-c4ccccc4)cc23)CC1	14.1	6.89	5.56	6.64	14.6	4.72	13	5.88	9.3	-0.64
COc1ccc(-c2nn3ncccc3c2-c2ccnc(Nc3ccc(Cl)c(C(F)(F)F)c3)n2)cc1	14.7	2.33	1.56	3.94	10.2	1.84	5.36	2.73	6.97	0.59
NC(=O)c1ccc(-c2nc(-c3ccccn3)c(-c3ccc4c(c3)OCO4)[nH]2)cc1	5.75	3.95	3.52	2.63	7.53	3.9	3.51	4.2	3.42	-0.92
Cc1ccc(C(=O)NC2CCCCC2)cc1-c1ccc(C(=O)NCC2CC2)cc1	0.87	4.37	4.68	4.93	1.64	5.76	4.46	6.92	4.05	1.41
N#Cc1c(NC(=O)c2cccc3ccccc23)sc2c1CCCC2	13.8	3.76	3.46	5.15	11.1	3.4	4.3	2.39	3.8	-1.1
Cc1nnc(-c2ccc(C)c(-c3ccc(C(=O)Nc4cccc(C#N)c4)cc3)c2)o1	10.6	2.51	1.55	4.46	9.13	1.52	6	2.65	6.4	-1.07
CCn1c(-c2nonc2N)nc2cnc(Oc3cccc(NC(=O)c4ccc(OCCN5CCOCC5)cc4)c3)cc21	13.2	3.5	3.8	6.17	12.5	2.14	3.43	2.3	3.84	-1.24
NCc1ccc(-c2nc(-c3ccc(Cl)c(O)c3)c(-c3ccncc3)[nH]2)cc1	17.2	0.8	2.23	4.99	14.1	0.18	0.25	-1	-1.23	0.12
CN(C)c1cc2c(Nc3ccc4nc(Cc5ccccc5)[nH]c4c3)ncnc2cn1	9.42	6.17	5.42	8.81	9.2	4.35	3.57	4.95	2.18	-1.17
Nc1nc(-c2ccccn2)c(-c2ccc3ncccc3n2)s1	9.69	2.95	2.78	5.37	7.86	5.62	6.85	5.79	6.4	-2.14
CCCN1CCC(Oc2cc(Nc3nc(Nc4cccc(F)c4C(N)=O)c4cc[nH]c4n3)c(OC)cc2Cl)CC1	3.64	0.84	20.6	1	1.71	-0.56	1.54	-0.96	0.14	1.68
COc1cccc(-n2ncc3c(N/N=C/c4cccc(F)c4)ncnc32)c1	35	3.46	3.27	7.28	25.8	3.89	8.39	2.89	6.96	-0.8
CCn1c(-c2nonc2N)nc2c(C#CC(C)(C)O)nc(OC[C@@H](N)c3ccccc3)cc21	14.1	-0.93	3.8	-1.26	9.85	-2.01	15.2	-1.88	11.8	1.4
